Screening results: PubChem, several laboratories
Ba/F3 V617F tox = reduce viability of Ba/F3 cells dependent on JAK2V617F | Ba/F3 EpoR-JAK2V617F viability, ATP luminescence | inhibition, % at 5.6 µM | hit rate 1.1% among 220,000 | AID 1446;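 active = inhibition above the campaign mean plus 3 SD over all tested compounds, cut at about 24% in these data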;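 note: cytokine-independent growth of Ba/F3 cells driven by EpoR plus mutant JAK2; 0% = DMSO-treated cells and 100% = JAK inhibitor I control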
IEC-6 tox = counter-screen for KLF5 inhibitors: cytotoxicity in IEC-6 cells; inhibition, % at 5 µM; IEC-6 cytotoxicity, luminescence viability; hit rate 0.78% among 290,000; in the data active = inhibition above about 22%;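 note: 0% = plate median of test compound wells and 100% = cytotoxic reference compound wells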
APP transl inh = APP translation inhibition; inhibition, % at 2 µM; AID 1285; SH-SY5Y APP 5'UTR-luciferase reporter, luminescence; hit rate 0.82% among 190,000;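 active = inhibition above a set limit, derived from the sample mean plus 3 SD, cut at about 45% in these data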
BaF3 tox = counter-screen for JAK2V617F inhibitors: parental Ba/F3 viability inhibitors; CellTiter-Glo ATP luminescence; inhibition, % at 5.6 µM; hit rate 1.1% among 220,000; AID 1486;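 active = inhibition above a per-campaign cutoff, the mean inhibition of all tested compounds plus 3 SD, cut at about 27% in these data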;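 note: 0% = DMSO wells and 100% = JAK Inhibitor I control wells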
KLF5 inhibitor = suppresses KLF5 promoter-driven expression | DLD-1 KLF5 promoter-luciferase reporter, luminescence | inhibition, % at 5 µM | hit rate 0.23% among 290,000 | AID 1700;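 active = inhibition above a per-plate limit of that plate's mean compound inhibition plus 3 SD, cut at about 60% in these data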;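 note: 0% = DMSO wells and 100% = LY294002 at 200 µM; higher means less KLF5 promoter-driven luciferase light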
Numbers without * were called inactive; . = no result given. A selection: hits, their analogues and other compounds. The true share with any hit is near 1.8%.

SMILES	Ba/F3 V617F tox	IEC-6 tox	APP transl inh	BaF3 tox	KLF5 inhibitor
CCOC(=O)c1c(C)[nH]c(C(=O)N/N=C/c2cc([N+](=O)[O-])ccc2O)c1C	.	11	.	.	8
Cn1cc(CNCc2ccc(OC(F)(F)F)cc2)c(-c2ccc3c(c2)OCCO3)n1	47*	14	-10	40*	-14
O=c1c2c(-c3ccccc3)csc2ncn1/N=C/c1cccc([N+](=O)[O-])c1O	2	3	13	7	-9
O=C(N/N=C/c1ccc(O)cc1)c1cccc(C(F)(F)F)c1	-1	2	8	4	-34
CCN(CC)c1ccc(/C=N/NC(=O)c2c(Cl)cnn2C)c(O)c1	-1	8	60*	0	35
CSc1ncccc1C(=O)N1CCCC(CCC(=O)NCc2ccc(F)c(F)c2)C1 (stereo not drawn)	-1	0	-28	2	-1
CC(=O)n1c2ccccc2c2ccccc21	1	-11	4	5	-27
O=C(Nc1ccc(NC(=O)c2ccccc2Cl)nc1)c1ccncc1	-1	1	-4	90*	-30
COc1ccc(-c2cc(-c3cccs3)c(C#N)c(SCC(=O)NCc3ccco3)n2)cc1	7	0	96*	7	-17
O=C(Nc1ccccc1N1CCN(C(=O)c2ccccc2)CC1)c1cc2ccccc2o1	-5	-4	-1	3	7
Cc1cc(C)c2c(CN3CCCCC3)cc(=O)oc2c1	.	2	.	.	-21
O=C1C(Cl)=C(Nc2ccccc2)C(=O)c2ccccc21	-2	-3	96*	4	-20
O=C(c1ccc(N2CCN(S(=O)(=O)c3ccccc3)CC2)c([N+](=O)[O-])c1)N1CCOCC1	-3	-5	10	6	-15
CCOC(=O)c1ccc(NC(=O)c2nc(SC)ncc2Cl)cc1	.	-5	.	.	-18
Cc1ccc(CNS(=O)(=O)c2ccc(-c3cnc(C4CC4)o3)cc2)cc1	.	-5	.	.	-38
O=C(COc1ccc(-c2ccccc2)cc1)NNC(=O)Nc1ccc(F)cc1F	.	4	.	.	-24
COc1ccc(CNC(=O)CCN2C(=O)[C@@H]3Cc4ccccc4CN3C2=O)cc1	.	4	.	.	-12
O=P(O)(O)c1cc(-c2ccccc2)oc1-c1ccccc1	-1	-5	.	28*	13
CC(C)Sc1nnc(-c2c[nH]c3ccccc23)n1C	1	0	.	10	-49
Cc1c(N)cc[n+](CC(=O)c2ccccc2)c1C	81*	0	20	63*	-2
O=C(NCC1CCCO1)C(c1ccncc1)N(Cc1cccs1)C(=O)Cn1nnc(-c2ccc(F)cc2)n1 (stereo not drawn)	-4	-3	48*	-1	-10
COc1ccc2[nH]c3c(NCCC4=CCCCC4)ncnc3c2c1	64*	20	-75	75*	-137
Cc1ccc(NC(=O)CN2C(=O)N/C(=C\c3cccnc3)C2=O)cc1	-5	-3	54*	0	-36
COc1ccc(NC2CCCN(C(=O)c3cc(CC(C)C)nc(N)n3)C2)cc1 (stereo not drawn)	.	-2	.	.	-46
COc1ccc2cc(C(=O)N/N=C/c3sc4ccccc4c3O)ccc2c1	1	-4	5	3	-5
SMILES	Ba/F3 V617F tox	IEC-6 tox	APP transl inh	BaF3 tox	KLF5 inhibitor
Cc1cccc(-c2nnc3n2N=C(c2ccccc2)CS3)c1	-1	1	-6	4	-16
Cc1cc(Nc2c(C)n(C)n(-c3ccccc3)c2=O)c2ccccc2n1	2	-1	0	4	-25
CSCC[C@H](NC(=O)[C@@H]1CSC2c3ccccc3C(=O)N21)C(=O)N1CCC[C@H]1CO (stereo partly drawn)	.	1	.	.	-10
O=C(N/N=C/c1ccccc1O)c1cccc(C(F)(F)F)c1	0	1	54*	5	-11
Cc1cc2nc3ccc(=[N+](C)C)cc-3sc2cc1N	68*	16	.	85*	25
CCOC(=O)c1ccc(N2C(=O)CC(N3CCC(Nc4ccc(F)cc4)CC3)C2=O)cc1 (stereo not drawn)	4	3	17	49*	16
CCc1ccc(N2CC(O)(c3cccs3)[N+]3=C2SCCC3)cc1 (stereo not drawn)	52*	-2	1	57*	-15
Cc1cccc(NS(=O)(=O)c2nnc(NC(=O)C3CCCCC3)s2)c1	.	-2	.	.	-15
Cc1csc(NC(=O)CCc2c(C)nc3cc(-c4ccc(Cl)cc4)nn3c2C)n1	6	10	54*	7	-1
COc1cc(/C=C/C(=O)O)cc(S(=O)(=O)Nc2ccc3c(c2)OCO3)c1OC	2	5	-15	3	-36
CC(=O)NS(=O)(=O)c1ccc(NC(=O)CCC2CCCC2)cc1	0	5	52*	3	-9
CCOc1ccc(S(=O)(=O)NCc2ccccn2)cc1	-1	0	-28	5	-10
COc1ccc(-c2noc(CCC(=O)NCc3cccnc3)n2)cc1	0	-2	-9	2	-13
Cc1ccc(NC2=C(N3CCCCC3)C(=O)c3ccccc3C2=O)cc1	96*	-1	-25	98*	17
CCc1c(C)c(C#N)c2nc3ccccc3n2c1Cl	-6	-6	95*	-3	-4
COCCN(CC(=O)NC1CCCCC1)C(=O)/C=C/C(=O)c1ccc(OC)cc1O	-3	-8	93*	3	-7
Cc1ccc(N2CC(O)(c3cccs3)[N+]3=C2CCCC3)cc1 (stereo not drawn)	9	4	-4	45*	-7
C[N+]1(CCCOC(=O)C2(c3ccccc3)CCCC2)CCOCC1	6	0	-5	58*	18
CC(C)n1cnc2c(=S)nc[nH]c21	0	1	.	-3	-8
O=C(O)c1ccc(Nc2cc(Cl)c3nonc3c2[N+](=O)[O-])cc1	-6	2	-2	0	-15
CC(C)(C)c1nnc(N/N=C/c2ccccc2O)n(N)c1=O	-3	-3	76*	1	19
CC1=CC(=O)C(C(C)C)=C/C1=N/OS(=O)(=O)c1ccccc1	99*	-1	.	104*	-15
CCOC(=O)c1cc2c(ccn2-c2ccc(F)cc2)n1CC(=O)NC(C)(C)C	5	9	-3	90*	11
Cc1nn(C)c(C(=O)NCc2ccc(Cl)cc2)c1Cl	18	0	7	34*	-19
Oc1ccccc1N=Nc1nc(-c2ccccc2)c(-c2ccccc2)[nH]1	98*	0	88*	97*	50
Cc1onc(-c2c(F)cccc2Cl)c1C(=O)N=C(N)N1CCCC1	-2	3	.	0	-1
